Reference: PubChem BioAssay AID1671202 (University of Kansas High Throughput Screening Laboratory, 2021)
Several values for one entry are separate records, joined by “and”; a condition that tells them apart may be missing. Equal values may be shown once. The campaign covered roughly 190,000 compounds. About 6,900 (3.6%) were called active. Rule as the data show it: active = inhibition above about 50%; inactive = the rest. This excerpt belongs to a sample that is enriched for actives. Some structures have more than one record in an assay (separate samples or runs), and their calls can disagree.

biological target: Huntingtin (Homo sapiens) (UniProt P42858); experiment: mutant huntingtin-calmodulin interaction inhibitors – biochemical, AlphaScreen, primary screen (AID 1671202); details: AlphaScreen His-mHTT/GST-CaM binding, luminescence; at 15 µM, stronger effect = higher value;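 also: 0% = both proteins with DMSO and 100% = one protein alone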
Sequence (P42858 whole entry, looked up, stated change not applied): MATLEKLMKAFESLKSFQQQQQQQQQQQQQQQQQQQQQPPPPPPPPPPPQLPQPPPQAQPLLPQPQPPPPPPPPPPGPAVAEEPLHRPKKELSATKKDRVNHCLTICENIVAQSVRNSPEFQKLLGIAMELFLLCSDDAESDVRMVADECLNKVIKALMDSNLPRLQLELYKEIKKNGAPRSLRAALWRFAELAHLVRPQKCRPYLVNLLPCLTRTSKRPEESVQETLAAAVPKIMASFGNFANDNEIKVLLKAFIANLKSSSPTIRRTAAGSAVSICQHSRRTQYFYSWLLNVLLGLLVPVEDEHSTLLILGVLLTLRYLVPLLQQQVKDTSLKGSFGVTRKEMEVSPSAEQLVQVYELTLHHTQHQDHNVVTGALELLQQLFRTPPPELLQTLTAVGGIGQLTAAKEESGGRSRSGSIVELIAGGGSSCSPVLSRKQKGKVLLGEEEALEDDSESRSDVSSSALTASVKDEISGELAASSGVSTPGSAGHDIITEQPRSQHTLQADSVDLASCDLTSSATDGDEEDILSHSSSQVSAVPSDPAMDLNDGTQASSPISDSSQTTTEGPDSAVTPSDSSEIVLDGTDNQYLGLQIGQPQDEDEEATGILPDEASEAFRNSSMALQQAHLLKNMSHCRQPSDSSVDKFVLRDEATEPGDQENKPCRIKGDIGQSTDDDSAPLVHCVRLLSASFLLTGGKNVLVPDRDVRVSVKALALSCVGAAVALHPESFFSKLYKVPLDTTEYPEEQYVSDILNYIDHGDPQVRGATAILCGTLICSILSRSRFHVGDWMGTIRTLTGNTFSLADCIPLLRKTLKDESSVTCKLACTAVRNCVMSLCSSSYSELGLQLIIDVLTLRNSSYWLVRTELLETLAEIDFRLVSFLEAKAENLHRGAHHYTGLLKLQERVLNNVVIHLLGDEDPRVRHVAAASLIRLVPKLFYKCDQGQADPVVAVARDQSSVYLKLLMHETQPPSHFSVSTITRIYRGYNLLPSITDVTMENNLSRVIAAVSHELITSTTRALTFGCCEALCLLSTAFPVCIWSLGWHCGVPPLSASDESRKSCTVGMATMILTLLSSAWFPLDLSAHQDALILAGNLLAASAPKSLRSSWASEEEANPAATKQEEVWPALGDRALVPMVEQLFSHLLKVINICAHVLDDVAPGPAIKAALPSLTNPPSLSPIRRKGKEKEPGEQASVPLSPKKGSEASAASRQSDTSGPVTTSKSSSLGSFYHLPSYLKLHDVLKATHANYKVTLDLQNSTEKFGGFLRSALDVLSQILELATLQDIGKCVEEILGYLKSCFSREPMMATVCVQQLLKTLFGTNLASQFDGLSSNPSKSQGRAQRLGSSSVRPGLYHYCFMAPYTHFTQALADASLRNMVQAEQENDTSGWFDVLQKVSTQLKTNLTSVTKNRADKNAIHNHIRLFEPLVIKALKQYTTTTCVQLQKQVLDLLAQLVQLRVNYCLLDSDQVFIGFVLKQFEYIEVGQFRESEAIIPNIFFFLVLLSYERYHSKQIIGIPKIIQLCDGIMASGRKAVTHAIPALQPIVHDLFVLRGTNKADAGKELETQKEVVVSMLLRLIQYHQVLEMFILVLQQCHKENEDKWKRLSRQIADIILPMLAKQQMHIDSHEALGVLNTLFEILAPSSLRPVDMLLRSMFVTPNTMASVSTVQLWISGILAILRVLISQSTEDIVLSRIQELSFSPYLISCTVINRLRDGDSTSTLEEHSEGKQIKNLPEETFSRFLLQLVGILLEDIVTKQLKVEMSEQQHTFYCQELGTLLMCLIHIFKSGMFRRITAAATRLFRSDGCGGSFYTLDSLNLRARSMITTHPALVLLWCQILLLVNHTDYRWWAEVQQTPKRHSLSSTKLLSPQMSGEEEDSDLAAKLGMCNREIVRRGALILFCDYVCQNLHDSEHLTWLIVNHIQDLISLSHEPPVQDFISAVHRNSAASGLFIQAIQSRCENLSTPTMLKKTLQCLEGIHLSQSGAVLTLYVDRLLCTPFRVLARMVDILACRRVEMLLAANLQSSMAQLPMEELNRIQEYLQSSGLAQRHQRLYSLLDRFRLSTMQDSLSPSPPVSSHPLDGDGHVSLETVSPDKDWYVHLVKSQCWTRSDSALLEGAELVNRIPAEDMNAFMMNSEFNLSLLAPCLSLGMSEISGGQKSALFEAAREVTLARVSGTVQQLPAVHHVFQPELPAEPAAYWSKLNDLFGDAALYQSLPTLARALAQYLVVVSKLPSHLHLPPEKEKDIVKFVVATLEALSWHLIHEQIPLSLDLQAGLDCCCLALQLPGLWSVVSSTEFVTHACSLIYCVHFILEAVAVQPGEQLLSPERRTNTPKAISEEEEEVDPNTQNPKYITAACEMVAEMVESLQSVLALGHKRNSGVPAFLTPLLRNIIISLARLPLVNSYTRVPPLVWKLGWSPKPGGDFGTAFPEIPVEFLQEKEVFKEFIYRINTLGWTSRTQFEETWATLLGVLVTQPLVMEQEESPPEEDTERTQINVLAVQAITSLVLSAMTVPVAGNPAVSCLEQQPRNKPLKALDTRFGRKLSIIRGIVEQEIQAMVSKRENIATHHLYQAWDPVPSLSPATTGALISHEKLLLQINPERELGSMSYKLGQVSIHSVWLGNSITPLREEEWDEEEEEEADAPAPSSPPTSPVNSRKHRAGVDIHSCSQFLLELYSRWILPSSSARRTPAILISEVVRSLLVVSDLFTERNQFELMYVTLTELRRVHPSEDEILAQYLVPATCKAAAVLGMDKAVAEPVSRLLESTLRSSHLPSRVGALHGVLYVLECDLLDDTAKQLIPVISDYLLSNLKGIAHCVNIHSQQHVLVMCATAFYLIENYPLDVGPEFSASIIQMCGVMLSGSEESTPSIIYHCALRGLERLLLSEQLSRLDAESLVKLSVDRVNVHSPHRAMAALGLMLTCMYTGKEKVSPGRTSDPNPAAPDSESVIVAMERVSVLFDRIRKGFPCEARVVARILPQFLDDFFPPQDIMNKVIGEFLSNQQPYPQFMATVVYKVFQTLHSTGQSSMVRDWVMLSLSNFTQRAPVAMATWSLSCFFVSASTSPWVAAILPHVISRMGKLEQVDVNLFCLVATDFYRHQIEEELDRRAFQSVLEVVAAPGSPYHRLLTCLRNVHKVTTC

Compound | inhibition
CCOc1cccc(CN2CCc3nc(Nc4ccc(OC)cc4)ncc3C2)c1 | -0.89% (inactive)
N#CC1=C(N)Oc2n[nH]c(-c3ccccc3)c2C1c1ccc(F)c(Br)c1 (configuration not stated) | 20% (inactive)
O=C(c1cccs1)N1C[C@H](n2cc(C3CC3)nn2)[C@@H](O)C[C@@H]1c1ccccc1 | 4.1% (inactive)
CCn1cc2c3c(cccc31)CN(C(=O)Nc1ccc(C)cc1C)CC2 | 26.9% (inactive)
Cc1ccc(S(=O)(=O)N2CCCC(C)(C(=O)NCc3ccccc3C)C2)cc1 (configuration not stated) | 13% (inactive)
c1ccc(-n2ncc(-c3nn[nH]n3)n2)cc1 | 59% (active) and -6.45% (inactive)
CCN(CC)CCNC(=O)c1cn(C2CCCCC2)c(=O)c2c1c1ccccc1n2C | 6% (inactive)
CCOc1ccccc1/C=C1\N=C(c2ccc([N+](=O)[O-])cc2Cl)OC1=O | -1% (inactive)
Cc1cccc(-n2nc3c(c2NC(=O)c2ccc(Br)o2)CSC3)c1C | 24% (inactive)
O=C(NCc1ccc(F)cc1)C1CCN(c2cnn(Cc3ccccc3)c(=O)c2)CC1 | 2.29% (inactive)
O=[N+]([O-])c1ccc(N2CCN(S(=O)(=O)c3ccc(Br)s3)CC2)cc1 | 7% (inactive)
CC(C)C[C@@H](COCc1ccc(Cl)cc1)N1CCN(C(=O)c2ccc(Cl)cc2Cl)CCC1=O | 86% (active)
CCCCN(C)Cc1c(O)ccc2c1OC(=Cc1cc(OC)c(OC)c(OC)c1)C2=O | -3.1% (inactive)
CC1=C(C(=O)Nc2ccc(Cl)cc2)C(c2ccc(Cl)cc2Cl)n2ncnc2N1 (configuration not stated) | 59% (active)
CCN1CCN(C(=O)c2c(C(C)C)nn(-c3cccc(Cl)c3)c2C(C)C)CC1 | 32.9% (inactive)
COc1ccc(NC(=O)CN2C(=O)C(c3ccccc3)=NC23CCCCCC3)cc1OC | -0.13% (inactive)
C=CCN1C=C(c2ccc3ccccc3n2)C(C#N)c2ccccc21 (configuration not stated) | 15% (inactive)
C(=C\c1ccccc1)/CN1CCN(CC2CCCCC2)CC1 | 3.7% (inactive)
CCC(=O)NCc1csc(C2CCN(C(=O)c3cccs3)CC2)n1 | 5.45% (inactive)
CCN(CC(O)COC12CC3CC(CC(C3)C1)C2)C1CCCCC1 (configuration not stated) | -6.1% (inactive)
COc1cccc(N/C=C(\C#N)c2nc(-c3ccc(Cl)cc3)cs2)c1 | -2% (inactive)
O=C(CSc1oc(-c2ccco2)nc1S(=O)(=O)c1ccccc1)Nc1ccc(F)cc1 | 6% (inactive)
COc1cc2c(cc1NC(=O)c1ccc(OC)c(OC)c1OC)oc1ccccc12 | -2.6% (inactive)
O=c1cc(-c2ccccc2F)oc2ccc(Cl)cc12 | -8.7% (inactive)
COc1ccc(C(=O)Nc2ccc(-n3nncc3-c3ccccc3)cc2)cc1 | 18% (inactive)

Compound | inhibition
CC1(C(=O)NCC2CCCO2)CCC(=O)N1Cc1cccs1 (configuration not stated) | 3% (inactive)
Cc1ccc(C2=NC3(CCCCC3)N(CC(=O)Nc3cccc(C)c3)C2=O)cc1 | 0.12% (inactive)
O=C(CSCc1ccccc1Cl)NC1CCCCC1 | -5.4% (inactive)
O=c1c(-c2ccc3c(c2)OCCO3)c(C(F)(F)F)oc2cc(O)cc(O)c12 | 54.5% (active)
COc1ccc2c(c1)C(=O)C(C1(O)C(=O)Nc3ccccc31)CC2 (configuration not stated) | 2.6% (inactive)
O=C1CSC(c2ccc(F)cc2)N1c1ccc(Br)cc1 (configuration not stated) | -18% (inactive)
COc1cccc(C=C2Oc3c(ccc(O)c3CN(C)Cc3ccccc3)C2=O)c1OC | 93.1% (active)
COc1ccccc1NC(=O)C(CCS(C)(=O)=O)NC(C)=O (configuration not stated) | 0% (inactive)
Cc1cc2[nH]c(C(=O)Nc3cc(F)c(F)c(F)c3)c(CN(C)C)c2s1 | 8.9% (inactive)
COc1ccccc1C(=O)N1CCC(c2nc(C(=O)N3CCOCC3)c(C)o2)CC1 | -6.99% (inactive)
CCOc1ccc(CN2C(=O)CCC2(C)C(=O)NC2CCCC2)cc1OC (configuration not stated) | 16% (inactive)
Oc1c(C(Nc2ccccn2)c2ccc(OC(F)F)cc2)ccc2cccnc12 (configuration not stated) | 97% (active)
O=c1c(Cl)c(N2CCCC2)cnn1-c1ccccc1 | -0.3% (inactive)
C=CCN(CC=C)S(=O)(=O)c1ccc(C(=O)Nc2c(C(N)=O)oc3ccccc23)cc1 | 15.2% (inactive)
O=C(Nc1ccc(Cl)c(C(=O)O)c1)c1ncn[nH]1 | 18.5% (inactive) and 57% (active)
Cn1cccc1C(=O)N1CCc2nc3cc(-c4ccccc4)[nH]n3c(=O)c2C1 | 25.2% (inactive)
COc1cccc(C(=O)N2CCC(Oc3nc4c(C)ccc(C)c4s3)CC2)c1OC | 64.4% (active)
O=C(Nc1nc2ccccc2s1)c1ccc2c(c1)OCO2 | 17.1% (inactive)
CCOC(=O)C1CCCN(C(=O)c2nn(-c3ccc(F)cc3)c(=O)cc2OC)C1 (configuration not stated) | -5.9% (inactive)
O=[N+]([O-])c1ccc(CN2CC(N3CCC(c4ccccc4)CC3)CS2(=O)=O)cc1 (configuration not stated) | 50.1% (active)
O=C(Nc1cccc(NC(=O)c2ccccc2[N+](=O)[O-])c1)c1ccccc1Cl | 5% (inactive)
C=CS(=O)(=O)N(Cc1nnn(Cc2ccccc2)c1Br)[C@H](C(=O)OC)C(C)C | -13.3% (inactive)
O=C(c1ccccc1)N1CCCC(c2ccnc(Nc3ccccc3)n2)C1 (configuration not stated) | 43.6% (inactive)
O=C(CCCn1c2ccccc2c(=O)c2ccccc21)Nc1ccc(C(F)(F)F)cn1 | 23% (inactive)
Cc1ccc(C)c(N2CCN(C(=O)c3cc4ccncc4n3C)CC2)c1 | 48.1% (inactive)

Compound | inhibition
COc1ccc(Br)cc1S(=O)(=O)NCCCn1ccnc1 | -3.1% (inactive)
CCNc1cc(Nc2ccccc2)c2c3c(onc13)-c1ccccc1C2=O | 100% (active)
CCOc1cccc(C(=O)Nc2ccc(-c3nc4ncccc4o3)cc2)c1 | -4% (inactive)
CC(C)C(=O)N(C)CC(=O)N1N=C(c2ccc(F)cc2)CC1c1ccc(F)cc1 (configuration not stated) | 29.5% (inactive)
N#C/C(=C\c1ccccc1F)c1nc(-c2cccc([N+](=O)[O-])c2)cs1 | 5.7% (inactive)
Cc1ccc(C(O)=C2C(=O)C(=O)N(c3ncccn3)C2c2cccc(Br)c2)cc1 (configuration not stated) | 51.6% (active)
O=c1[nH]c(C=C2C=Nc3ccc(Br)cc32)c(O)n1Cc1ccc(Br)cc1 | 93% (active)
O=C1OC(/C=C/c2cccc(Cl)c2Cl)=NC/1=C\c1coc2ccccc2c1=O | 6% (inactive)
Cc1onc(-c2ccccc2)c1C(=O)Nc1ccc(S(N)(=O)=O)cc1 | -0.8% (inactive)
COc1cccc(C=C2Oc3cc(OCC(=O)NN)ccc3C2=O)c1OC | 4.1% (inactive)
Cc1ccc(OCCOCCN2CCOCC2)c([N+](=O)[O-])c1 | 2% (inactive)
O=C(Cc1ccccc1)NC(c1ccc(Cl)cc1)c1ccc2cccnc2c1O (configuration not stated) | 99% (active)
CCCC1c2cccn2CCN1C(=O)Nc1ccccc1C (configuration not stated) | 6.33% (inactive)
COc1cccc(C(=O)NC(c2cccc([N+](=O)[O-])c2)c2cc(Cl)c3cccnc3c2O)c1 (configuration not stated) | 19% (inactive)
COc1ccc(-c2nnc(N3CCC(C(=O)NCc4cccc(OC)c4)CC3)o2)cc1 | 21% (inactive)
CC(=O)c1sc(NC(=O)c2ccccc2[N+](=O)[O-])nc1C | -19.4% (inactive)
COc1cc(C=C2C(=O)c3ccccc3C2=O)ccc1OCc1ccccc1 | 4% (inactive)
COc1cc(OC)c(OC)cc1CN1CCN(c2ccccc2F)CC1 | 6.5% (inactive)
Cc1cccc(NC(=O)c2ccc(F)c(S(=O)(=O)N3CCc4ccccc43)c2)c1 | -8% (inactive)
O=C(Cc1ccccc1)Nc1ccc(C(=O)Nc2ccc(Cl)cc2Cl)cc1 | -3.3% (inactive)
O=C(CSc1nccc(N2CCCCC2)n1)Nc1cc(C(F)(F)F)ccc1Cl | -12.5% (inactive)
Cc1nc(N)sc1-c1csc(Nc2ccc(O)cc2)n1 | 41.5% (inactive)
COc1ccc(-c2c(C(F)(F)F)oc3cc(O)ccc3c2=O)cc1 | 10% (inactive) and -0.6% (inactive)
CCC(C)NC(=O)Cn1cnc2c(oc3ccccc32)c1=O (configuration not stated) | -6.1% (inactive)
COc1ccccc1OCCNC(=O)CSc1ccc(C(F)(F)F)cc1[N+](=O)[O-] | 2% (inactive)

Compound | inhibition
COc1ccc(OC)c(NC(=O)c2c(NCc3ccc(C)o3)sc3c2CCC3)c1 | 7.9% (inactive)
CC1=NOC(=O)/C1=C/c1ccc(-c2cc(Cl)ccc2Cl)o1 | -2% (inactive)
COc1ccc([N+](=O)[O-])cc1-n1c(C)ccc1C | 51.9% (active)
O=C(Nc1ccc([N+](=O)[O-])cc1)C12CC3CC(C1)CC(c1ccccc1)(C3)C2 | 14.9% (inactive)
COc1ccc(C2=NC(c3ccncc3)=Nc3ccc(Br)cc3N2)cc1 | 50.3% (active)
CCOC(=O)C(C)Oc1ccc2c(c1)OC(=Cc1ccc(OC)cc1)C2=O (configuration not stated) | -21.4% (inactive)
Cc1ccc(N2C(=O)C3C4c5ccccc5C(CO)(c5ccccc54)C3C2=O)cc1[N+](=O)[O-] (configuration not stated) | 27% (inactive)
COCCN=C1Nc2ccccc2NC12CCCN(C(=O)Cc1cccs1)C2 (configuration not stated) | 63% (active)
COc1cc(CN2CCN(Cc3cc(OC)c(OC)cc3OC)CC2)cc(OC)c1 | 7.3% (inactive)
Cc1cccc(C(=O)N2CCc3c(c(-c4nc(Cc5ccccc5)no4)nn3C)C2)c1 | 7.62% (inactive)
CCNC(=O)C1Cc2ccc(OC)cc2N2CCN(Cc3ccc(Cl)cc3)CC12 (configuration not stated) | 93.9% (active)
COCCCNC(=O)c1c(NC(=O)c2ccccc2Cl)sc2c1CCCC2 | -17.4% (inactive)
O=C(CCS(=O)(=O)Cc1ccccc1F)NCCCN1CCCCC1 | 1% (inactive)
CC(C)Cn1c(C2CCN(C(=O)c3n[nH]c4c3CCCC4)C2)nc2ccncc21 (configuration not stated) | 5.16% (inactive)
COc1ccc(NC(=O)Nc2cccc3cccnc23)cc1 | 11.4% (inactive)
c1ccc(CSc2nnc(-c3ccco3)c(-c3ccco3)n2)cc1 | 85% (active)
CCOc1cc(/C=C2\NC(=O)NC2=O)cc(Cl)c1OCc1ccc([N+](=O)[O-])cc1 | 74% (active)
O=C(NC1CC2CC1CN2C(=O)c1ccc(C(F)(F)F)cc1)c1cccnc1 (configuration not stated) | 6.1% (inactive)
O=C(CSc1ccccn1)c1ccc(Br)cc1 | -42.4% (inactive)
C=CCn1c(SC(CCO)C(=O)N2CCCCC2)nc2sc3c(c2c1=O)CCCC3 (configuration not stated) | 35.2% (inactive)
O=C(Nc1ccc(C(F)(F)F)cc1)N1CCc2c(nc[nH]c2=O)C1 | -3.4% (inactive)
O=C(Nc1cc(Cl)ccc1O)c1nn2c(c1Cl)NC(c1cccs1)CC2C(F)(F)F (configuration not stated) | 90% (active)
